# Measurements as given in PubChem BioAssay (NCATS).
# “And” between values parts separate entries of the source, which are not always exact repeats. Identical values can stand only once. Inconclusive results are not listed. The source made the active and inactive calls. Calls follow the shape of the dose curve; as a rule, active = well fitted inhibition curve with a large enough effect in the signal ratio, with a control signal flat (not every such curve was filed as active); inconclusive = small, poorly fitted or top-dose-only effect, or effect the other way, or a change in a side signal; inactive = flat fitted curve, though single readings scatter; the % refers to the signal ratio.
# Target: Thyroid hormone receptor beta (Homo sapiens) (UniProt P10828)
# Assay: qHTS assay for small molecule antagonists of thyroid hormone receptor beta signaling (AID 588547);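 also: cells stimulated with 0.4 nM T3 agonist during compound exposure; series mostly up to about 77 µM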
# Settings: TR-UAS-bla HEK293, beta-lactamase ratio, antagonist mode, 18 h
# Text: NIH Chemical Genomics Center [NCGC] U.S. Environmental Protection Agency [EPA] National Institutes of Environmental Health Sciences [NIEHS] National Toxicology Program [NTP] NCGC Assay Overview Thyroid hormone receptor (TR) belongs to nuclear hormone receptor superfamily. There are two subtypes for TR: TR-alpha and TR-beta. TR-beta plays a major role in regulating plasma cholesterol levels and it mediates the biological activities of thyroid hormone. Screening environmental chemicals on TR-beta signaling will provide important information for the mechanism of compound action.
# NCGC Assay Protocol Summary Using a beta-lactamase reporter-gene under control of the TR response element, a cell-based assay [GeneBLAzer TR-UAS-bla-GripTite assay developed by Invitrogen] was used to measure TR-beta signaling in antagonist mode. TR-UAS-bla-GripTite HEK 293 cells were used with assay medium containing 2% charcoal/dextran FBS, 0.1 mM NEAA and 1 mM sodium pyruvate. The assay was performed in clear bottom black Greiner 1536-well plates. Library compounds were measured for their ability to inhibit the reporter gene activity. Compounds were screened in a titration series in 1536-well format. The fluorescence intensity (405 nm excitation, 460/530 nm emission) was measured using an EnVision plate reader. […] Concentration-response titration points for each compound were fitted to the Hill equation yielding concentrations of half-maximal inhibition (IC50) and maximal response (efficacy) values. qHTS protocol for TR-beta beta-lactamase assay in antagonist mode [Step] [Parameter] [Value] [Description] 1. Reagent; 5 uL; 2500 cells/well 2. Incubation; 37 C for 4 hrs 3. Compounds; 23 nL; 0.59 nM to 92 uM 4. Controls (DMSO); 23 nL 5. Agonist (Stimulator); 1uL; T3 at 0.4nM (final) concentrations 6. Incubation; 37 C for 18 hrs 7. Detection reagent; 1 uL of CCF4-dye 8. Incubation; RT for 2 hrs 9. Detection; Fluorescence; Envision plate reader
# % is scaled to controls: 0 for no effect and ±100 for the full control effect.
# Sequence of Thyroid hormone receptor beta (Homo sapiens) (P10828 whole entry, looked up): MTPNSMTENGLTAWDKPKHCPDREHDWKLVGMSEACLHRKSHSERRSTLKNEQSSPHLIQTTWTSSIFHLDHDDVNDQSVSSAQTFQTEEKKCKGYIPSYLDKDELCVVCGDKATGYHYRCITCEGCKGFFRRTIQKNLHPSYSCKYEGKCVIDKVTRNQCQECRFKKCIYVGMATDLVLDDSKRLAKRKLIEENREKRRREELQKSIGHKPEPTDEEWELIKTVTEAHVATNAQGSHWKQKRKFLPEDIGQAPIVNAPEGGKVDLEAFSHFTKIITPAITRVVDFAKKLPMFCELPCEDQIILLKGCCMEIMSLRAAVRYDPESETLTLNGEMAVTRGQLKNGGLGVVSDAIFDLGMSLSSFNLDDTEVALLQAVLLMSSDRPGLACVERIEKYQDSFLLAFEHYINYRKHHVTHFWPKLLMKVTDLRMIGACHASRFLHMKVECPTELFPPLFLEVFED
row,Structure (SMILES),activity change % (negative = inhibition)
1,CCOP(=S)(OCC)O/N=C(\C#N)c1ccccc1,19.6% (inactive)
2,O=C(NC(=O)c1c(F)cccc1F)Nc1cc(Cl)c(OC(F)(F)C(F)C(F)(F)F)cc1Cl (stereo unspecified),4.04% (inactive)
3,N#Cc1nn(-c2c(Cl)cc(C(F)(F)F)cc2Cl)c(N)c1S(=O)C(F)(F)F (stereo unspecified),-25.5% (inactive)
4,COP(=O)(OC)OC=C(Cl)Cl,-21% (inactive) and -1.19% (inactive) and -2.09% (inactive)
5,CCNc1nc(Cl)nc(NCC)n1,3.97% (inactive)
6,O=c1n(Cl)c(=O)n(Cl)c(=O)n1Cl,4.09% (inactive)
7,CCCCCCCCC(=O)NCc1ccc(O)c(OC)c1,5.83% (inactive)
8,C[C@@H]1C[C@@H]([C@H](O)CC2CC(=O)NC(=O)C2)C(=O)[C@@H](C)C1,-37.8% (inactive)
9,CCC(=O)O[C@H]1CC[C@H]2[C@@H]3CCC4=CC(=O)CC[C@]4(C)[C@H]3CC[C@]12C,4.79% (inactive)
10,CNC(=O)Oc1cccc2ccccc12,-1.73% (inactive) and -9.05% (inactive)
11,Oc1c(Br)cc(Br)cc1Br,15.6% (inactive)
